Source: PubChem (National Center for Advancing Translational Sciences (NCATS))
Most compounds without a hit are left out; they make up all but 7.6% or so of the library.
KCNH2 WT inh: blocks the wildtype human KCNH2 potassium channel; 0.37% of 340,000 active; U2OS, BacMam KCNH2, thallium flux FluxOr; active compounds read low; activity change, % at 1.84 µM; Q12809;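 active means maximum activity change below -70%; inconclusive means maximum activity change between -70% and -50%; inactive means maximum activity change above -50%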
Target sequence (Q12809 whole entry, looked up): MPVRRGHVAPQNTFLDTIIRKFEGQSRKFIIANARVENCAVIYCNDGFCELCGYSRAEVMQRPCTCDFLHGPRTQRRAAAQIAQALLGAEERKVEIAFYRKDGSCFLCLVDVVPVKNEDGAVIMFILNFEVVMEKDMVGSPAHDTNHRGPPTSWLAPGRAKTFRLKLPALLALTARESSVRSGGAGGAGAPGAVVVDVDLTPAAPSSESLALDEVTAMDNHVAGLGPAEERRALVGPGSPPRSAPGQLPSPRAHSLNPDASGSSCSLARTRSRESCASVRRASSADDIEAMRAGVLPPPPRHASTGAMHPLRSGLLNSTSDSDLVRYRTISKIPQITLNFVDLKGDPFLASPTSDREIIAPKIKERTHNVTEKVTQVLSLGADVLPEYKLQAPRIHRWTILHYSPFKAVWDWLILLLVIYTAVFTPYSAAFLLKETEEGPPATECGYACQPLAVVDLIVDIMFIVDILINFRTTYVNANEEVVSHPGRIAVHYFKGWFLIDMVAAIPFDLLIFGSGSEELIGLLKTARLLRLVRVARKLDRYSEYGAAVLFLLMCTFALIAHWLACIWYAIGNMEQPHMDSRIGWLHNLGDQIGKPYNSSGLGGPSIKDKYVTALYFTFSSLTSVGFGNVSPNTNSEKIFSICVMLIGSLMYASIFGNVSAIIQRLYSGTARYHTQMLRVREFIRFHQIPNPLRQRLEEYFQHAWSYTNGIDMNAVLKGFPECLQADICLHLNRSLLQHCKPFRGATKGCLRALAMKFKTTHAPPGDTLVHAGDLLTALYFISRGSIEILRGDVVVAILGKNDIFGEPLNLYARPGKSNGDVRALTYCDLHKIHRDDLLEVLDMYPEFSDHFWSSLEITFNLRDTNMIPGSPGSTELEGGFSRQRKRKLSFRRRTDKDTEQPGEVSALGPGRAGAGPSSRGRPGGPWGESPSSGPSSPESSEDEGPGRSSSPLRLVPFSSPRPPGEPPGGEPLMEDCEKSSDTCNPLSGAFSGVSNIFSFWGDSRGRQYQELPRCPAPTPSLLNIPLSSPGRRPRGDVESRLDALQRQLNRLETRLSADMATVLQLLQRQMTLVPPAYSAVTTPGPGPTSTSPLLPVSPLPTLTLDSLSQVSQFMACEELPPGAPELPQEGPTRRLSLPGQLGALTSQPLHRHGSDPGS
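U2OS cells were transduced with wild-type KCNH2 virus (2.03 x 10^8 / mL) for 4 h at room temperature, then cultured overnight at 37 C. Thallium flux was read with FluxOr dye. Rate constants were normalized to DMSO controls.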
SW480 rerep: induces DNA re-replication in SW480 colon adenocarcinoma cells. SW480 DNA re-replication, Hoechst DNA content imaging, 48 h. Potency, µM (highest dose often 46.1 µM), most hits filed as activators. 1.8% of 340,000 active. AID 624297; further: nearly all actives have a fitted effect of over 55% in size
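SW480 cells exposed to compounds for 48 hr at 37 C, 5% CO2, then Hoechst-stained 40 min. Nuclear DNA content imaged by fluorescence scanning (405 nm excitation, 500-530 nm emission); re-replication scored as increased high-intensity nuclei.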
KCNH2 3.1 inh: KCNH2 3.1 (human) potassium channel inhibition | U2OS KCNH2 3.1, thallium flux FluxOr; active compounds read low | AID 720553 | 0.95% of 340,000 active | activity change, % (tested at about 1.8 µM);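 active means maximum activity change below -70%; inconclusive means maximum activity change from -70% to -50%; inactive means maximum activity change above -50%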;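 further: thallium influx rate constant from kinetic fluorescence after stimulation buffer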
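Kinetic fluorescence (2 min after stimulation buffer) measures Tl+ influx through KCNH2 3.1 expressed by viral transduction in U2OS cells; the rate constant is normalized against DMSO controls serving as positive and negative references.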
KB-V1 cytotox: KB-V1 MDR subline cytotoxicity. KB-V1 MDR cells viability, CellTiter-Glo, 72 h. Potency, µM (doses to about 46.1 µM), most hits filed as cytotoxic. 3.4% of 400,000 active. AID 1347076; further: nearly all actives have a fitted effect of over 60% in size
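Following 72 h at 37 degrees C with compound, KB-V1 cell viability was read by CellTiter-Glo luminescence, medium being phenol-red-free DMEM plus 10% FBS; concentration-response parameters came from normalized, curve-fitted qHTS data.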
MCF10A rerep: induces DNA re-replication in MCF 10a normal breast cells; 2.9% of 350,000 active; AID 624296; MCF 10A DNA re-replication, Hoechst nuclear intensity, 48 h; Potency, µM (titrated, usually from 46.1 µM), usual class: activators; further: nearly all actives have a fitted effect of over 50% in size
KB-3-1 cytotox: KB-3-1 parental cell cytotoxicity. KB-3-1 viability, CellTiter-Glo ATP luminescence, 72 h. Potency, µM (series often up to 46.1 µM), most hits filed as cytotoxic. 1.4% of 400,000 active. AID 1347075; further: nearly all actives have a fitted effect of over 60% in size
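Screening of KB-3-1 cells (DMEM, 10% FBS, phenol-red free) ran from lowest to highest compound concentration; after 72 h at 37 °C viability was read luminescently and curves fitted.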
Numbers stand for hits; n = inactive; u = inconclusive; x = not tested or not shown; ! = a repeat was not active; [ ] = dose if it differs, or a comment. Unless noted, the call rests on the fitted dose curve; in most records, active means well fitted curve in the direction sought with a large enough effect; inconclusive means small, poorly fitted or top-dose-only effect, or another doubt; inactive means no such curve, though single readings can be large; an effect the other way counts as inactive or inconclusive.

SMILES | KCNH2 WT inh | SW480 rerep | KCNH2 3.1 inh | KB-V1 cytotox | MCF10A rerep | KB-3-1 cytotox
NNC(=O)c1ccc(COc2ccc([N+](=O)[O-])cc2)o1 | n | n | n | n | n | n
CCOc1cc2nc(-c3ccc(OC)c(OC)c3)nc(NCCCN3CCOCC3)c2cc1OC | -92.9 | u | n | u | 11.6µM | n
CCN(CC)S(=O)(=O)c1c(OC)cc(C)c(Cl)c1C | x | 1.2µM | n | n | n | n
O=C(Nc1ccccc1N1CCOCC1)c1ccc([N+](=O)[O-])s1 | n | 16µM | n | u | u | u
O=C(Nc1ccc2c(c1)OCCO2)c1ccccc1Cl | n | x | n | n | x | n
O=C(O)c1ccccc1CSc1ccccn1 | n | n | n | n | n | n
Cc1nc2ncccn2c1-c1csc(NCc2ccco2)n1 | n | n | n | 16µM | n | u
COc1cccc(-n2nnnc2SCC(=O)NC2CCCC2)c1 | n | n | n | 21µM | n | n
Cc1ccc(S(=O)(=O)NCCC(=O)N2CCN(Cc3ccccc3)CC2)cc1 | n | n | n | u | n | n
COc1cccc2[nH]c3c(N4CCCC(C)C4)ncnc3c12 (stereo unspecified) | n | n | n | 6.5µM | n | n
Cn1c(N)c(C(=O)COc2ccc(C#N)cc2)c(=O)n(C)c1=O | n | n | n | n | n | n
O=C(NCc1ccco1)c1cccc2c1C(=O)c1ccc(N3CCC(Cc4ccccc4)CC3)cc1S2(=O)=O | n | u | n | n | u | n
COc1ccccc1/C=C/CN1CCC(Oc2cc(C(=O)NC3CC3)ccc2OC)CC1 | -120.3 | n | -100.9 | n | n | n
Cc1ccccc1C(=O)NCCCCc1ccccc1 | n | n | n | n | n | n
Cc1oc(-c2cccc(Cl)c2)nc1CSCC(=O)NCc1ccccc1Cl | x | x | x | u | x | n
Nc1ccc(Cc2ccc(N)c(O)c2)cc1O | n | n | n | n | n | n
Cc1cc(C)nc(NC(=O)CSc2nc3ccccc3s2)n1 | n | n | n | u | n | n
CCN(CC)C(=O)Cn1cc(S(=O)(=O)CC(=O)Nc2ccc(F)cc2F)c2ccccc21 | n | n | n | x | u | x
COc1ccc(NC(=O)CN(C)C(C)C(=O)N2CCCCC2)cc1 (stereo unspecified) | n | n | n | 11.6µM | n | n
CCN(CC)S(=O)(=O)c1cccc(C(=O)Nc2cc(C)cc(C)c2)c1 | n | n | n | n | n[9.22 µM] | n
CCOc1ccc(C2c3cc(OC)c(OC)cc3CC(=O)N2c2ccc(OC)cc2)cc1 (stereo unspecified) | n | 15µM | n | u | n | 18µM
CCOC(=O)C1CCN(S(=O)(=O)Cc2ccccc2)C1=O (stereo unspecified) | n | n | n | n | n | n
COc1cccc(CNCCc2c[nH]c3ccccc23)c1OCc1ccccc1 | n | u | n | u | u | u
CC(=O)c1ccc(NC(=O)C2CCCN(S(=O)(=O)c3ccc4c(c3)CCCN4C(C)=O)C2)cc1 (stereo unspecified) | x | x | x | n | x | n
CC(C)Cc1nnc(NC(=O)CSc2nc(-c3ccccc3)cc(=O)[nH]2)s1 | n | n | n | n | n | n
SMILES | KCNH2 WT inh | SW480 rerep | KCNH2 3.1 inh | KB-V1 cytotox | MCF10A rerep | KB-3-1 cytotox
CCOC(=O)c1ccc(NC(=O)NCCN2CCCCC2)cc1 | n | n | n | n | u | 16.4µM
COc1cc(C)cc(OC)c1OCC(=O)Nc1cc(C)on1 | n | n | n | 21µM | n | n
O=C(Nc1nnc(CCS(=O)(=O)c2ccc3ccccc3c2)s1)c1ccc([N+](=O)[O-])cc1 | n | n | n | n | n | n
CN(C)CCCn1c2c(c(SCC(=O)Nc3cccc4ccccc34)nc1=O)CCCC2 | n | n | n | u | n | n
COc1ccc(C2=NN(c3ccccc3)C(c3ccc(OC)c(OC)c3)C2)cc1 (stereo unspecified) | n | 14.6µM | n | n | u | u
COc1cc2c(cc1OC)CN(CC(=O)Nc1ccc(C)c(S(=O)(=O)N3CCOCC3)c1)CC2 | n | n | n | n | n | n
Cc1ccc(S(=O)(=O)CC(=O)Nc2ccc(S(=O)(=O)Nc3ccccn3)cc2)cc1 | n | n | n | n | 1.5µM | n
Cc1ccc(-n2nc3ccc(N)cc3n2)cc1 | n | 16µM | n | n | u | n
C=CCNc1nc2c(c(=O)n(C)c(=O)n2C)n1CCCCCC | n | n | n | 1.5µM | n | 1.5µM
COC(=O)c1cc(-c2c(C)oc3cc(OC)ccc3c2=O)c(C)o1 | n | n | n | 18µM | n | n
CC(=O)c1cccc(N=c2scc(-c3ccc(S(=O)(=O)N4CCOCC4)cc3)n2CCO)c1 | n | n | n | 5.8µM | n | n
CS/C(=N\S(=O)(=O)c1cccs1)NC(=O)CSc1nc2ccccc2s1 | n | n | n | n | 12µM! | n
Cc1ccc(NC(=O)/C=C/C(=O)O)c([N+](=O)[O-])c1 | n | n | n | n | n | n
O=C(CCN1C(=O)/C(=C\c2ccccc2)SC1=S)N1CCCCC1 | n | n | n | n | u | u
CCc1ccc(C(=O)Cn2ccsc2=N)cc1 | n | n | n | 18µM | n | u
CCOC(=O)C1=C(C)NC(C)=C(C(=O)OCC)C1c1sccc1C | n | n | n | n | n | n
COc1ccc(S(=O)(=O)Nc2ccccc2-c2nnn(CC(=O)Nc3ccccc3OC)n2)cc1 | n | u | n | n | u | n
Cc1ccc(NC(=O)/C=C/c2cccs2)c([N+](=O)[O-])c1 | n | 21µM | n | 5.8µM | u | u
COc1ccc(Oc2nc3c(c(=O)n(C)c(=O)n3C)n2Cc2ccccc2Cl)cc1 | x | x | x | n | x | n
COc1ccccc1CNC(=O)COC(=O)C1CCN(c2ccc(C(F)(F)F)cn2)CC1 | n | 4.61µM | n | n | n | n
COc1ccc(OCCN2CCN(C(=O)c3ccc(OC)cc3)CC2)cc1 | n | n | n | u | n | u
COc1ccc(CN2C(=O)c3ccccc3C(/C=N\OCc3ccc(F)cc3)C2=O)cc1 (stereo unspecified) | n | n | n | 16.4µM | n | u
COC(=O)c1cc(-c2c(C)oc3cc(O)ccc3c2=O)c(C)o1 | n | n | n | n | n | n
